ABCB6 inh MLPCN = human ABCB6 transporter inhibition; 360,000 tested, 0.19% active; Q9NP58; K562-ABCB6 porphyrin accumulation, flow cytometry, 1 h; stronger effect = lower value; fluorescence ratio to DMSO, % at 10 µM;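 active means fluorescence ratio to DMSO below 75%, the collection mean minus 3 SD; inconclusive means too few cells collected in the well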;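 further: signal is porphyrin accumulated inside mitochondria; 100% equals median channel fluorescence of DMSO control wells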
Target sequence (Q9NP58 whole entry, looked up): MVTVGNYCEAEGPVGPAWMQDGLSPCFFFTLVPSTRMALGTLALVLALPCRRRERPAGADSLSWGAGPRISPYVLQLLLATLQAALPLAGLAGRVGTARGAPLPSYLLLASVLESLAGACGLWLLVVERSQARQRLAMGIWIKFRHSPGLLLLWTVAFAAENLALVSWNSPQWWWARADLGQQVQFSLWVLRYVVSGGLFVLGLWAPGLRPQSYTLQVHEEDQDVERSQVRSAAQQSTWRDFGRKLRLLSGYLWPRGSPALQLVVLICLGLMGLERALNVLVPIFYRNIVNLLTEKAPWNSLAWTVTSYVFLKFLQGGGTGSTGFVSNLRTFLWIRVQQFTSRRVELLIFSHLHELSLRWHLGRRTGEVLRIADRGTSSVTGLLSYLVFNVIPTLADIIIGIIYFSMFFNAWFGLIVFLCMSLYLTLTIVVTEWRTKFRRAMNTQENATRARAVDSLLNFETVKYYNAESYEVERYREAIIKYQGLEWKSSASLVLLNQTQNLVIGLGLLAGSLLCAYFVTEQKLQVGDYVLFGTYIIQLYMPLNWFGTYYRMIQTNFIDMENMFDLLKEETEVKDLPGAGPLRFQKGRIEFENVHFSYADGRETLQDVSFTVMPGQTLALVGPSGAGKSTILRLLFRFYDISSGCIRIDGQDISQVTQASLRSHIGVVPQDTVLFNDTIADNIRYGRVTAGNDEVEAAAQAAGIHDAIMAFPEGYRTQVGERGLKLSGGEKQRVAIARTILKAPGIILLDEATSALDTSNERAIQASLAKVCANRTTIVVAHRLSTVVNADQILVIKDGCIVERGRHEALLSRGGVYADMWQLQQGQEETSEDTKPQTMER
VLA-4 inh = inhibition in a human VLA-4 binding assay; VLA-4 expressing cells, ligand binding flow cytometry; P13612; inhibition, % (about 7 µM as worked out from the volumes in the protocol); AID 2557; 330,000 tested, 0.2% active; in the data active means inhibition above about 50%
PolyA inh = blocks polyadenylation in yeast reporter cells | AID 1875 | S. cerevisiae SKY197-pL101 polyadenylation reporter, beta-gal luminescence; efflux-impaired pdr1/pdr3 knockout yeast; score 100 = 6 SD above DMSO | 300,000 tested, 0.02% active | activity score, % at 12 µM;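 active means lowest replicate activity score at least 50, where 100 means six control SD above control mean; inconclusive means lowest score under 50 but half or more replicates reach 50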;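 further: yeast exposed to compound for 9 h at 30 °C; higher score means more reporter readthrough which indicates perturbed polyadenylation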
JMJD2C inh = blocks human GASC-1 demethylase activity | Q9H3R0 | GST-JMJD2C(1-420) H3K9me3 demethylation, DELFIA europium | inhibition, % at 2.35 µM | 330,000 tested, 0.069% active;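 active means more than half of a compound's replicate wells show inhibition beyond 50%, single wells judged on their own value; inconclusive means some, but no more than half, of replicates pass 50% inhibition; inactive means no replicate passes 50% inhibition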;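 further: signal counts dimethyl H3K9 product captured on neutravidin plate; 0% = median of DMSO wells and 100% = 0.3 times that DMSO median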
VLA-4 mod pick = confirmation of allosteric modulators of human VLA-4 integrin; inhibition, % at 6.7 µM; shares compounds with VLA-4 inh; U937 cells, HUTS-21 LIBS mAb binding, flow cytometry; LDV ligand present at threefold Kd; 1,300 tested, 2% active; AID 2813; in the data active means inhibition above about 40%;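 further: 0% = ligand without compound and 100% = no ligand background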
* hit, by the source's call; ? = inconclusive; / = not tested or not shown. Compounds with a hit are over-represented: about 0.44% of the library has one in this group of screens.

SMILES	ABCB6 inh MLPCN	VLA-4 inh	PolyA inh	JMJD2C inh	VLA-4 mod pick
NC(=O)[C@H]1CC2(CC(c3cccc(NC(=O)[C@H]4CCC(=O)N4)c3)=NO2)CN1C(=O)c1ccccc1 (stereo partly drawn)	98	51*	-5	-5	6
Cc1ccccc1Nc1nc(-c2cccnc2)nc2ccccc12	99	-8	5	21	/
O=C(NCc1cccs1)c1cccc2c(-c3ccc(F)c(F)c3)coc12	101	/	/	/	/
COc1ncnc2c1ncn2CCCNc1ccc(C)c(C)c1	97	/	/	/	/
CCOc1ccc(S(=O)(=O)Nc2cc(OC)ccc2OC)cc1	98	53*	-34	1	56*
CCOC(=O)N1CCN(C(=O)C2CCN(C(=O)c3ccc([N+](=O)[O-])cc3)CC2)CC1	100	15	-13	-3	/
O=C(/C=C/c1ccccc1)NNc1ccc(Cl)cc1	102	55*	-69	-14	3
CC1CCC(NC(=O)Cn2c(=O)oc3ccccc32)CC1 (stereo not drawn)	93	-15	6	-6	0
CCN(CC(=O)NCc1ccc(F)cc1)S(=O)(=O)c1ccc(C)cc1	91	2	15	-11	2
Cc1cc(C)n(-c2nc(NC(C)(C)C)nc(NC(C)(C)C)n2)n1	99	4	-2	1	/
O=C1NC(=S)N/C1=C/c1cccc2ccccc12	98	-12	12	-4	/
NC(=O)[C@@H]1CC2(CC(c3cccc(NC(=O)[C@H]4CCC(=O)N4)c3)=NO2)CN1C(=O)c1ccc(Cl)cc1 (stereo partly drawn)	99	-4	19	4	/
CC(=O)Nc1ccc(S(=O)(=O)NCC2CCC(C(=O)NCCC3=CCCCC3)CC2)cc1 (stereo not drawn)	98	-18	-8	3	/
O=C(OCC(=O)N1CCOCC1)c1ccc[nH]c1=O	97	52*	5	11	2
COC(=O)CCC(=O)Nc1ccc(NC(=O)CCC(=O)OC)cc1	99	7	18	16	/
O=C(NCc1ccco1)c1cc(S(=O)(=O)N2CCCc3ccccc32)ccc1Cl	90	14	1	8	/
N#Cc1c(-c2ccc(Cl)cc2Cl)nc2n(c1=O)CCS2	98	92*	-4	7	-7
Cc1ccc(C(=O)N2CCC(C(=O)c3ccc(F)cc3)CC2)cc1	103	/	/	/	/
COc1ccc(S(=O)(=O)NCC(=O)O)cc1C(=O)NC1CCCCC1	100	41	-2	-5	-7
CC(C)Cc1ccc(-c2ccc3nccn3c2)cc1	102	/	/	/	/
Cc1cc(/C=N\NC(=O)COc2cccc3cccnc23)c(C)n1-c1ccc(Br)cc1	101	6	/	3	/
CC1CC(C)CN(S(=O)(=O)c2ccc(Cl)cc2)C1 (stereo not drawn)	99	0	-4	-1	/
COC(=O)C1=C(C)NC(=O)CC1c1cccc(OC)c1OC (stereo not drawn)	101	6	-3	-2	/
CCC(=O)c1cn(CC(=O)Nc2ccc(OC)cc2)c2ccccc12	99	57*	-18	-4	8
Cc1ccc(CSc2nncn2-c2ccccn2)cc1	104	7	?	/	/
SMILES	ABCB6 inh MLPCN	VLA-4 inh	PolyA inh	JMJD2C inh	VLA-4 mod pick
O=C(Nc1cccc(Cl)c1)OCc1cncs1	98	0	15	-11	4
CN(C)C(=O)CCc1ccc2c3c([nH]c2c1)[C@]1(CCC2CCCC2)[C@@H](C(=O)N2CCOCC2)C[C@H](CC(=O)NCCN2CCOCC2)C(=O)N1CC3	101	/	/	/	/
COCCn1c(SCC(=O)Nc2nnc(C)s2)nnc1-c1ccoc1C	95	12	4	11	/
CCN(CC)S(=O)(=O)c1cccc(C(=O)OCC(=O)Nc2ccccc2OC(F)F)c1	97	-1	0	3	0
CC(C)NC(=O)Cn1cc(C(=O)C(=O)N2CCOCC2)c2ccccc21	101	4	2	3	7
CCc1nc(C(N)=O)c2[nH]c(=O)n(-c3ccccc3F)c2n1	101	7	-29	6	/
Cc1ccc(S(=O)(=O)N2CCN(c3ncnc4scc(-c5ccc(F)cc5)c34)CC2)cc1	94	-1	-23	-1	/
COCCNC(=O)/C(C#N)=C/c1ccc(O)cc1	95	2	0	-15	-1
O=C(NCC(=O)N(Cc1ccc(F)cc1)C(C(=O)NC1CCCC1)c1ccco1)c1ccco1 (stereo not drawn)	85	0	-1	35	/
CCCCS(=O)(=O)/C=C\C1C2C=CC(C2)C1S(=O)(=O)CCCC (stereo not drawn)	102	1	6	0	/
CCN(CC)CCOCCOC(=O)C1(c2ccccc2)CCCC1	96	57*	0	-41	2
COc1cccc(N(C(=O)c2snc(C(N)=O)c2N)C(C(=O)NCc2ccccc2)c2ccc(O)cc2)c1 (stereo not drawn)	99	5	-6	9	/
C=CCn1c(SCC(=O)Nc2c(C)n(C)n(-c3ccccc3)c2=O)nc2ccccc2c1=O	94	52*	/	-16	3
CCc1nnc(NC(=O)OCc2ccccc2)s1	98	57*	-3	0	-1
COc1ccc(C)cc1NC(=O)Cn1c(=O)oc2ccccc21	101	44	5	1	-20
COc1ccc(C)cc1NC(=O)Nc1ccccc1	95	50*	-11	3	-4
COC(=O)c1ccc2c(c1C(=O)OC)CN(S(=O)(=O)C(C)(C)C)[C@H]2CCO	101	/	/	/	/
O=c1[nH]c(CSc2ncn[nH]2)nc2ccccc12	99	-2	12	5	/
CCCCc1ccc(-n2c(Cc3cccs3)n[nH]c2=S)cc1	105	55*	-30	-2	4
CC(=O)Nc1ccc(NC(=O)c2c(-c3ccccc3Cl)noc2C)c(C)c1	95	4	-15	6	/
Cc1ccc(NC(=O)Nc2ccccc2C(N)=O)cc1	95	-1	7	3	8
Cc1ccc2c(c1)c(C1=c3ccccc3=NC1=O)c(O)n2C	93	3	11	-1	/
COc1ccccc1Nc1nc2ccc(C)cc2cc1C#N	97	108*	-12	13	0
COC(=O)c1ccc(-n2c(C)cc(C(=O)CSc3ccc(NC(C)=O)cc3)c2C)cc1	95	40	-1	31	-4
CS(=O)(=O)N(CCc1ccccc1)CC(=O)NCC1CCCO1 (stereo not drawn)	98	4	33	46	/
SMILES	ABCB6 inh MLPCN	VLA-4 inh	PolyA inh	JMJD2C inh	VLA-4 mod pick
C/C(=N\NC(=O)COc1ccc(C)cc1Br)c1cc([N+](=O)[O-])cs1	81	37	-15	0	/
Cc1nn(-c2ccccc2)c2c1C1(C(=O)N(C)c3ccccc31)C(C#N)=C(N)O2 (stereo not drawn)	97	14	-15	1	/
CCCCCCCCNC(=O)/C(C#N)=C/c1ccc(SC)cc1	103	0	2	1	0
O=C(Nc1ccc(F)cc1F)c1ccc2nc(N3CCOCC3)sc2c1	100	33	20	6	14
O=C(CSc1nc2ccccc2c(=O)n1Cc1ccccc1)NCc1ccco1	96	4	10	40	/
c1ccc(-c2sc3ccccc3c2-c2ccc(OCCN3CCCCC3)cc2)cc1	100	17	/	-6	-8
COC(=O)c1cn(CC(=O)NC2CCCCC2)c2ccccc12	101	13	-2	1	/
Cc1ccc(F)cc1N=Cc1c(O)c2ccccc2oc1=O	97	3	2	3	/
CC(C)(C)S(=O)(=O)/C(C#N)=N/Nc1ccc(Cl)cc1	96	-39	-13	-1	/

Assay outcomes from PubChem.
